The supplement of paper PMC10849652
The full data set covers some 7,900 targets. This sample favours those with a hit. About 0.6% of all pairs of compound and target were hits.

Columns and labels:
Assay in all cases: log2 fold change, soluble protein after heating vs DMSO (PISA); higher = thermal stabilisation; K562 cells, 10 uM, 30 min; active = over 0.2 and 3.5 SD of the protein, either way, in both replicates (recomputed)
[1] = compound: CS(=O)(=O)c1ccc(-c2cnc(N)c(C(=O)Nc3ccccc3)n2)cc1
Procedure, shortened: (§1)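 K562 cells (2×10^6 cells/mL) were treated with 10 μM compound for 30 min, and aliquots were heated for 3 min over 48°C-58°C. Pooled aliquots were extracted in PBS with 0.5% NP-40 at 4°C, and the supernatant after 21,000xg for 90 min was measured by TMTpro 16plex LC-MS/MS with channel sums equalised. Reported thermal stability, relative to control samples and from duplicates, is a log2 fold change.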

crizotinib = compound: C[C@@H](Oc1cc(-c2cnn(C3CCNCC3)c2)cnc1N)c1c(Cl)ccc(F)c1Cl [crizotinib]
Procedure, shortened: as §1

[2] = compound: C[C@@H]1COCCN1C2=NC(=NC(=C2)C3(CC3)S(=O)(=O)C)C4=C5C=CNC5=CC=C4
Procedure, shortened: as §1

[3] = compound: C[C@H](C1=CC=C(C=C1)C(=O)NC2=C3C=CNC3=NC=C2)N
Procedure, shortened: as §1

duvelisib = compound: C[C@H](Nc1ncnc2nc[nH]c12)c1cc2cccc(Cl)c2c(=O)n1-c1ccccc1 [duvelisib]
Procedure, shortened: as §1

gandotinib = compound: Cc1cc(Nc2cc(CN3CCOCC3)c3nc(C)c(Cc4ccc(Cl)cc4F)n3n2)n[nH]1 [gandotinib]
Procedure, shortened: as §1

tozasertib = compound: Cc1cc(Nc2cc(N3CCN(C)CC3)nc(Sc3ccc(NC(=O)C4CC4)cc3)n2)n[nH]1 [tozasertib]
Procedure, shortened: as §1

[4] = compound: Cc1cc(SCc2sc(-c3ccc(C(F)(F)F)cc3)nc2C)ccc1OCC(=O)O
Procedure, shortened: as §1

doramapimod = compound: Cc1ccc(-n2nc(C(C)(C)C)cc2NC(=O)Nc2ccc(OCCN3CCOCC3)c3ccccc23)cc1 [doramapimod]
Procedure, shortened: as §1

ispinesib = compound: Cc1ccc(C(=O)N(CCCN)[C@@H](c2nc3cc(Cl)ccc3c(=O)n2Cc2ccccc2)C(C)C)cc1 [ispinesib]
Procedure, shortened: as §1

bafetinib = compound: Cc1ccc(NC(=O)c2ccc(CN3CC[C@H](N(C)C)C3)c(C(F)(F)F)c2)cc1Nc1nccc(-c2cncnc2)n1 [bafetinib]
Procedure, shortened: as §1

[5] = compound: Cc1cccc(CC(=O)N2CCc3c2ccc(-c2cn(C)c4ncnc(N)c24)c3F)n1
Procedure, shortened: as §1

nilotinib = compound: Cc1cn(-c2cc(NC(=O)c3ccc(C)c(Nc4nccc(-c5cccnc5)n4)c3)cc(C(F)(F)F)c2)cn1 [nilotinib]
Procedure, shortened: as §1

[6] = compound: Cc1nc(Nc2n[nH]c3c2CN(C(=O)N[C@H](CN(C)C)c2ccccc2)C3(C)C)c2sccc2n1
Procedure, shortened: as §1

dasatinib = compound: Cc1nc(Nc2ncc(C(=O)Nc3c(C)cccc3Cl)s2)cc(N2CCN(CCO)CC2)n1 [dasatinib]
Procedure, shortened: as §1

[7] = compound: Cc1ncc(-c2ccnc(Nc3ccc(S(C)(=O)=O)cc3)n2)n1C(C)C
Procedure, shortened: as §1

[8] = compound: Cn1cc(-c2ccc3c(c2)CCN3C(=O)Cc2cccc(C(F)(F)F)c2)c2c(N)ncnc21
Procedure, shortened: as §1

[9] = compound: Cn1cc(-c2ccc3nnc(C(F)(F)c4ccc5ncccc5c4)n3n2)cn1
Procedure, shortened: as §1

tipifarnib = compound: Cn1cncc1[C@@](N)(c1ccc(Cl)cc1)c1ccc2c(c1)c(-c1cccc(Cl)c1)cc(=O)n2C [tipifarnib]
Procedure, shortened: as §1

mubritinib = compound: FC(F)(F)c1ccc(/C=C/c2nc(COc3ccc(CCCCn4ccnn4)cc3)co2)cc1 [mubritinib]
Procedure, shortened: as §1

Measured: log2 fold change

ACSL1 (UniProt P33121)
UniProt P33121, sequence (P33121 whole entry, looked up): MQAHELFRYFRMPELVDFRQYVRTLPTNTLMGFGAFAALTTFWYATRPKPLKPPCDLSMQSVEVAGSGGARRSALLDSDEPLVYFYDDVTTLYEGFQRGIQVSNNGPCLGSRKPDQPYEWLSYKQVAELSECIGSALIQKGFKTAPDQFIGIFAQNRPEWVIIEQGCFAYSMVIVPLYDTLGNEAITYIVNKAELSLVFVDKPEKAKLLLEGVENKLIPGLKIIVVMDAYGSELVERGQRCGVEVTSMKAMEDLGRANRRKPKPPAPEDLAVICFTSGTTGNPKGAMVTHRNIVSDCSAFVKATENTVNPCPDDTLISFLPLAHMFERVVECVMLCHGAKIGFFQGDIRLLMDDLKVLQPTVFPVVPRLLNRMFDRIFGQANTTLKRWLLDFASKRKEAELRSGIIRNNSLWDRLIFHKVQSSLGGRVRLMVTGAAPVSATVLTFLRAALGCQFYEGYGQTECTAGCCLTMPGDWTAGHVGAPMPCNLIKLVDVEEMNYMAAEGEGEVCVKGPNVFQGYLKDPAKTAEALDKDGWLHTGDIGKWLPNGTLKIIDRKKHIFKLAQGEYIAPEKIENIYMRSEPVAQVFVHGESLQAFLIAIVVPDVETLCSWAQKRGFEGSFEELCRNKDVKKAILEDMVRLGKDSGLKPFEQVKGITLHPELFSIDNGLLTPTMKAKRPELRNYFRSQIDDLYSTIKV
inactive: [1] 0.012 | crizotinib -0.091 | [2] 0.017 | [3] -0.024 | duvelisib 0.056 | gandotinib 0.008 | tozasertib -0.028 | [4] 0 | doramapimod -0.003 | bafetinib -0.178 | [5] -0.004 | nilotinib -0.003 | [6] -0.07 | dasatinib -0.076 | [7] -0.013 | [8] 0.027 | [9] 0.024 | tipifarnib -0.015 | mubritinib -0.009
active: ispinesib -0.246

AGPAT3 isoform 3 (UniProt Q9NRZ7)
UniProt Q9NRZ7, sequence (Q9NRZ7 whole entry, looked up): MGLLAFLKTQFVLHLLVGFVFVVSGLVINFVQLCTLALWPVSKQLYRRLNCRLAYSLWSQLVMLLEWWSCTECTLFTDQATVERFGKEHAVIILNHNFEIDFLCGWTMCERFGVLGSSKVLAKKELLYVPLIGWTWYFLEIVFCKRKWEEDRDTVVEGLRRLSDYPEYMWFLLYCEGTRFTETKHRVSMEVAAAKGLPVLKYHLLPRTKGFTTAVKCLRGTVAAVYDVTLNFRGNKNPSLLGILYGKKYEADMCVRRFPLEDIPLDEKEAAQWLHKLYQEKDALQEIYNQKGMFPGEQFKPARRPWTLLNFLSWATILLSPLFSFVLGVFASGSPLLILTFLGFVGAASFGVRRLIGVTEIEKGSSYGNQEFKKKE
inactive: [1] -0.051 | crizotinib -0.04 | [2] 0.125 | [3] -0.074 | duvelisib 0.005 | gandotinib -0.004 | tozasertib -0.002 | [4] 0.023 | doramapimod 0.004 | ispinesib -0.074 | bafetinib -0.057 | [5] 0.04 | nilotinib -0.012 | [6] 0.004 | dasatinib -0.092 | [7] -0.007 | [8] 0.033 | [9] 0.018 | tipifarnib -0.025 | mubritinib 0.062

ARGLU1 (UniProt Q9NWB6)
UniProt Q9NWB6, sequence (Q9NWB6 whole entry, looked up): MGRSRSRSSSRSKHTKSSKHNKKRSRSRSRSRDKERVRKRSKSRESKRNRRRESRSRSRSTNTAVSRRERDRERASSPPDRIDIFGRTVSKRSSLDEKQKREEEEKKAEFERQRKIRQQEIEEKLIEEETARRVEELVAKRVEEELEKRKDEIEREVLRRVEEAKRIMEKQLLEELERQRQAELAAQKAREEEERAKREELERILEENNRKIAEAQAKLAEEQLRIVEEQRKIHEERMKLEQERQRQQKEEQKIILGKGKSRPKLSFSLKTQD
inactive: [1] -0.038 | crizotinib -0.008 | [2] -0.039 | [3] -0.344 | duvelisib -0.011 | gandotinib 0.212 | tozasertib 0.037 | [4] -0.027 | doramapimod 0.047 | ispinesib 0.242 | bafetinib 0.165 | [5] -0.058 | nilotinib 0.184 | dasatinib 0.146 | [7] -0.027 | [8] -0.046 | [9] -0.031 | tipifarnib 0.043 | mubritinib -0.057
active: [6] -1.13

AGPAT1 (UniProt Q99943)
UniProt Q99943, sequence (Q99943 whole entry, looked up): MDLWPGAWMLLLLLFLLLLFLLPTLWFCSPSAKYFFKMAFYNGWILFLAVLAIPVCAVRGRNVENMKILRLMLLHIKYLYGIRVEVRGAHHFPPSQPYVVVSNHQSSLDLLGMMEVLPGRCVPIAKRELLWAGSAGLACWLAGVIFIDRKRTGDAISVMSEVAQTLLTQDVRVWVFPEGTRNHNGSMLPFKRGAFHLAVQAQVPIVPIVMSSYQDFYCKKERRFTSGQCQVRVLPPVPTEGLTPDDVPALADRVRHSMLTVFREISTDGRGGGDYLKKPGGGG
inactive: [1] 0.017 | crizotinib 0.187 | [2] 0.043 | [3] -0.018 | duvelisib 0.041 | gandotinib -0.106 | tozasertib 0.012 | [4] 0.014 | doramapimod 0.019 | ispinesib 0.096 | bafetinib -0.036 | [5] 0.012 | nilotinib -0.035 | [6] 0.016 | dasatinib -0.033 | [7] -0.063 | [8] 0.033 | [9] -0.006 | tipifarnib 0.027 | mubritinib 0.014

BCCIP (UniProt Q9P287)
UniProt Q9P287, sequence (Q9P287 whole entry, looked up): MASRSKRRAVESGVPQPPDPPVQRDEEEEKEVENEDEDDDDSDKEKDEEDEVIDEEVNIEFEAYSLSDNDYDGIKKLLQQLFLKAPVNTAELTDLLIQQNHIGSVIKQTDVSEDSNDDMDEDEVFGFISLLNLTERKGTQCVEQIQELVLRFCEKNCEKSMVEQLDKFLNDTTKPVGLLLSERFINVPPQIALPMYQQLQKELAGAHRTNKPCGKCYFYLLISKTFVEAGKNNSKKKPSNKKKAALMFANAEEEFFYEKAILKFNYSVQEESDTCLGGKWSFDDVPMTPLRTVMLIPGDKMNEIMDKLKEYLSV
inactive: [1] -0.015 | crizotinib -0.02 | [2] -0.044 | [3] 0.074 | duvelisib -0.03 | gandotinib -0.093 | tozasertib -0.005 | [4] 0.037 | doramapimod 0.01 | ispinesib 0.001 | bafetinib 0.048 | [5] 0 | nilotinib -0.019 | [6] -0.022 | dasatinib -0.161 | [7] 0.03 | [8] -0.009 | [9] -0.006 | tipifarnib 0.006 | mubritinib 0.001

ARFGAP2 (UniProt Q8N6H7)
UniProt Q8N6H7, sequence (Q8N6H7 whole entry, looked up): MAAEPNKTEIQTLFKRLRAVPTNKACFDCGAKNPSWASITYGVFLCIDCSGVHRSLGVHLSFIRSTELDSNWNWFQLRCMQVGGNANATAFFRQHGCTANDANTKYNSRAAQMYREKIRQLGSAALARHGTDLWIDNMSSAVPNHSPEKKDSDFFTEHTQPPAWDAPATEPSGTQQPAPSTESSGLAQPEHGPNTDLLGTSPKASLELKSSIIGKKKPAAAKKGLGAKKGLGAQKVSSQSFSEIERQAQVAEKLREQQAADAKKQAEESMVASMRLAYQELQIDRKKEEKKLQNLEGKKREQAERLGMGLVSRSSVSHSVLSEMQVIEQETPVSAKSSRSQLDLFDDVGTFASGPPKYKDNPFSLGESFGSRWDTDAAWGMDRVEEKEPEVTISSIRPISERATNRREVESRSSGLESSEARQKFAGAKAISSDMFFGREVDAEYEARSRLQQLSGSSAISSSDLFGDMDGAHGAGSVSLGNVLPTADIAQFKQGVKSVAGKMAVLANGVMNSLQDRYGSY
inactive: [1] -0.04 | crizotinib 0.042 | [2] 0.062 | [3] 0.007 | duvelisib 0.033 | gandotinib -0.101 | tozasertib 0.026 | [4] 0.066 | doramapimod -0.009 | ispinesib 0.039 | bafetinib -0.006 | [5] -0.008 | nilotinib -0.045 | [6] -0.063 | dasatinib -0.096 | [7] 0.035 | [8] -0.024 | [9] -0.024 | tipifarnib -0.059 | mubritinib 0.041

ARL2BP (UniProt Q9Y2Y0)
UniProt Q9Y2Y0, sequence (Q9Y2Y0 whole entry, looked up): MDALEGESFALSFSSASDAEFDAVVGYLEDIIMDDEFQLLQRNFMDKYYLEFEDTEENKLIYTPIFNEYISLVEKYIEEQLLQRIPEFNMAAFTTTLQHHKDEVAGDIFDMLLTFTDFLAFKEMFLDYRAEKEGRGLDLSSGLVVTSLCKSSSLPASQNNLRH
inactive: [1] 0.077 | crizotinib -0.128 | [2] -0.017 | [3] -0.038 | duvelisib -0.004 | gandotinib -0.166 | tozasertib 0.006 | [4] 0.044 | doramapimod 0.101 | ispinesib -0.042 | bafetinib 0.001 | [5] 0 | nilotinib -0.078 | [6] -0.086 | dasatinib -0.069 | [7] -0.103 | [8] 0.125 | [9] 0.011 | tipifarnib -0.091 | mubritinib -0.027

ACP2 (UniProt P11117)
UniProt P11117, sequence (P11117 whole entry, looked up): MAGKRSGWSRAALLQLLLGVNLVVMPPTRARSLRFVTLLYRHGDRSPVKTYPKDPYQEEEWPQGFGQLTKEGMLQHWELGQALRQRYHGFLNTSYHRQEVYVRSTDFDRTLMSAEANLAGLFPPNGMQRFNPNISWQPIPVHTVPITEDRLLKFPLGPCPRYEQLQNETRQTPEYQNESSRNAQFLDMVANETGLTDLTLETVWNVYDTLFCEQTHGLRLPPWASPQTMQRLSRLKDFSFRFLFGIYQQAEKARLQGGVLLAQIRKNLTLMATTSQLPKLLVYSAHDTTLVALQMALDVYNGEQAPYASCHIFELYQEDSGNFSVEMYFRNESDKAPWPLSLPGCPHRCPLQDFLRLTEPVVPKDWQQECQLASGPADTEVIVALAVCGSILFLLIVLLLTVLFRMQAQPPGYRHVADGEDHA
inactive: [1] 0.06 | crizotinib -0.051 | [2] 0.017 | [3] -0.016 | duvelisib 0.023 | gandotinib -0.071 | tozasertib 0 | [4] -0.031 | doramapimod 0.016 | ispinesib -0.036 | bafetinib -0.107 | [5] -0.06 | nilotinib 0.002 | [6] -0.006 | dasatinib 0 | [7] 0.02 | [8] 0.015 | [9] 0.03 | tipifarnib 0.061 | mubritinib -0.008

ADD3 (UniProt Q9UEY8)
UniProt Q9UEY8, sequence (Q9UEY8 whole entry, looked up): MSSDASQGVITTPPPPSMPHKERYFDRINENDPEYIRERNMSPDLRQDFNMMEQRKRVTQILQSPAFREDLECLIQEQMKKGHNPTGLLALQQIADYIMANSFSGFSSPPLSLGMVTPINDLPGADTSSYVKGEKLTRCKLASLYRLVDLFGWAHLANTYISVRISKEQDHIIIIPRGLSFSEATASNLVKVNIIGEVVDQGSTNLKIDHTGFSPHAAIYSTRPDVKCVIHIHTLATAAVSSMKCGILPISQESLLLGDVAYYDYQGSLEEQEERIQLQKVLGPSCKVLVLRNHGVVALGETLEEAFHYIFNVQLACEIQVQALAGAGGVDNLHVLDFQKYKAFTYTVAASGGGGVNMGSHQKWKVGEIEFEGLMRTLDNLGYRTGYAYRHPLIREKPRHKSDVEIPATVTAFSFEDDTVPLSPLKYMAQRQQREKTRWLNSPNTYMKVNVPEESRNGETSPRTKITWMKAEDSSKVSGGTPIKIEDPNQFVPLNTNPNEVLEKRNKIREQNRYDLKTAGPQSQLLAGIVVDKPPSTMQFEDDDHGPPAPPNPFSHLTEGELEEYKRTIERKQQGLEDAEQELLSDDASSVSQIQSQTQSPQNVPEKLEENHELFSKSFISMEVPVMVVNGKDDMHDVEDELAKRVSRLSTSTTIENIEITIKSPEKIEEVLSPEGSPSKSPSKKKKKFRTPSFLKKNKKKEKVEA
inactive: [1] 0 | crizotinib 0.023 | [2] 0.018 | [3] -0.079 | duvelisib 0.023 | gandotinib -0.029 | tozasertib -0.053 | [4] -0.059 | doramapimod 0.016 | ispinesib 0.061 | bafetinib 0.008 | [5] -0.008 | nilotinib 0.031 | [6] -0.004 | dasatinib 0.072 | [7] -0.096 | [8] 0.028 | [9] -0.016 | tipifarnib 0.009 | mubritinib 0.038

ABHD16A (UniProt O95870)
UniProt O95870, sequence (O95870 whole entry, looked up): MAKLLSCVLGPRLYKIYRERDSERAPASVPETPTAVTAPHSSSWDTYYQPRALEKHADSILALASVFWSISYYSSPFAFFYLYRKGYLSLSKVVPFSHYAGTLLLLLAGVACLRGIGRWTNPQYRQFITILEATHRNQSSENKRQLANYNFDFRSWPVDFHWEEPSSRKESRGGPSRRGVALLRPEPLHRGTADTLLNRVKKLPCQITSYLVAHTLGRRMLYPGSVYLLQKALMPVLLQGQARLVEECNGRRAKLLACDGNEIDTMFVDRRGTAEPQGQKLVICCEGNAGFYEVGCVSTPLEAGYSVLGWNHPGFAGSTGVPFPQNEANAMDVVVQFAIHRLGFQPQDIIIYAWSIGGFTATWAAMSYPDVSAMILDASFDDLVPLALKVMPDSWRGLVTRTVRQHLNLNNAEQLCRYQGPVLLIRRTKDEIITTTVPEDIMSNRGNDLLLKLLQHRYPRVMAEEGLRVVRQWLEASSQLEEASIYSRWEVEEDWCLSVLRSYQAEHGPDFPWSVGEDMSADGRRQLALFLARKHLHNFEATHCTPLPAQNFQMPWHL
inactive: [1] -0.012 | crizotinib 0.277 | [2] 0.029 | [3] 0.033 | duvelisib 0.014 | gandotinib 0.158 | tozasertib -0.009 | [4] 0.012 | doramapimod 0.136 | ispinesib 0.125 | bafetinib 0.132 | [5] -0.056 | nilotinib 0.177 | [6] 0.055 | dasatinib 0.029 | [7] -0.058 | [8] 0.087 | [9] -0.075 | tipifarnib -0.01 | mubritinib 0.071

ATG4B isoform 2 (UniProt Q9Y4P1)
UniProt Q9Y4P1, sequence (Q9Y4P1 whole entry, looked up): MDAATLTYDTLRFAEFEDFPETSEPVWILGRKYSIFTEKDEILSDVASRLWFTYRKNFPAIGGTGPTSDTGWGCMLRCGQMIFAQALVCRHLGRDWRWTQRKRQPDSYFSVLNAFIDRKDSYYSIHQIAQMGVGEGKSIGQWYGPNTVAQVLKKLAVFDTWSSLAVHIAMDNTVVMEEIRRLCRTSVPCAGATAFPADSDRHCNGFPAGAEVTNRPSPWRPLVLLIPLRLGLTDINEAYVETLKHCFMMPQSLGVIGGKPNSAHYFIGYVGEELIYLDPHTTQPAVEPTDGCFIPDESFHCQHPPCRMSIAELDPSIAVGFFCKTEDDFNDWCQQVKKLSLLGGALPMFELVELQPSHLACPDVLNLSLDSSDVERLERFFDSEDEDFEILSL
inactive: [1] 0.078 | crizotinib -0.361 | [2] 0.056 | [3] -0.004 | duvelisib -0.024 | gandotinib -0.12 | tozasertib -0.286 | [4] 0.184 | doramapimod 0.003 | ispinesib -0.277 | bafetinib 0.004 | [5] 0.073 | nilotinib -0.061 | [6] -0.035 | dasatinib -0.242 | [7] -0.041 | [8] 0.022 | [9] 0.13 | tipifarnib -0.402 | mubritinib 0.073
